High-throughput results (PubChem)
Only a selection was taken, and hits are over-represented in it overall.
Tgondii IFNg = T. gondii growth inhibition with IFN-gamma, primary screen, cell-based. Toxoplasma gondii growth in IFN-gamma-treated host cells; stronger effect = lower value. 3.8% of 69,000 active. AID 1259416, 2018. activity change, negative = inhibition, % (concentration not given with the values); in the data active means activity change below about -70%, passing the limit was not always enough;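 further: host cells are HeLa cells infected with Toxoplasma gondii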
Hits are given with their value.

Screening O=C(CC1N=C2c3ccccc3N=C(SCc3cc(=O)n4ccccc4n3)N2C1=O)NCc1ccc2c(c1)OCO2 (stereo not given) returned Tgondii IFNg inactive.
C[C@@H]1CN([C@H](C)CO)C(=O)c2cc(C#Cc3ccccc3)cnc2O[C@@H]1CN(C)C(=O)c1ccccc1 was read as Tgondii IFNg inactive.
For COC1COC2(CCN(C(=O)Cc3ccccn3)CC2)C1 (stereo not given) the results were Tgondii IFNg -98.
Screening CCc1ccc(NC(=O)c2nc(Nc3ccccc3)c3ccccc3n2)cc1 returned Tgondii IFNg inactive.
Cc1ccsc1CNc1cccc(C(=O)N2CCC[C@H]2C(N)=O)c1 was read as Tgondii IFNg inactive.
Cc1ccc(NC(=O)CCNS(=O)(=O)c2ccccc2)c(C(=O)c2ccccc2)c1 was read as Tgondii IFNg inactive.
For COc1ccc(C(=O)Cn2nc3c(cc2=O)CN(c2ccc4c(c2)OCCO4)CC3)cc1 the results were Tgondii IFNg inactive.
`O=C(Oc1cccccc1=O)c1ccccc1` gave Tgondii IFNg inactive.
Cn1nnnc1SCC(=O)N1Cc2cnc(C(C)(C)C)nc2C1 was read as Tgondii IFNg inactive.
Cn1c(=O)oc2cc(S(=O)(=O)N3CCC4(CC3)Nc3ccccc3-n3cccc34)ccc21 was read as Tgondii IFNg inactive.
Cc1nc(NC(=O)CCC(=O)N2CCc3[nH]c4ccccc4c3C2)sc1C was read as Tgondii IFNg inactive.
COc1ccc(C(=O)N2CCN(c3ncnc4cc(C(C)(C)C)sc34)CC2)cc1OC was read as Tgondii IFNg -85.
`CCOc1ccc(C(=O)Nc2ccc3c(c2)CCC(=O)N3CC(C)C)cc1` gave Tgondii IFNg -82.
Screening COc1ccc(CNC(=O)c2nc3c(s2)CCN(C(=O)CC(C)C)CC3)cc1 returned Tgondii IFNg inactive.
`COc1ccc(C(=O)N2CCC3(CC2)Nc2ccc(C)c(C)c2-n2cccc23)c(OC)c1` gave Tgondii IFNg inactive.
CCC1CN(C(=O)c2ccc(-c3ccc(OC)nc3)nc2)CCN1C(C)C (stereo not given) was read as Tgondii IFNg inactive.
For N#Cc1nc(-c2ccc(C(F)(F)F)cc2)oc1N the results were Tgondii IFNg -96.
For CC(C)CN1C(=O)CCc2cc(NC(=O)c3cc(F)ccc3Cl)ccc21 the results were Tgondii IFNg inactive.
CC1=C(C(=O)NCCCN2CCCC(C)C2)C2(CCN(S(C)(=O)=O)CC2)OC1=O (stereo not given) was read as Tgondii IFNg inactive.
Screening CCN1c2cc(C)ccc2-n2cccc2C12CCN(S(=O)(=O)c1ccc(OC)c(Cl)c1)CC2 returned Tgondii IFNg -99.5.
Screening COc1ccccc1Oc1ccccc1C(=O)O returned Tgondii IFNg inactive.
Screening Cc1ncc(-c2onc(C)c2C)c(C2CCCCN2C(=O)c2snnc2C)n1 (stereo not given) returned Tgondii IFNg inactive.
`CSc1ccc2c(c1)C(N1CCN(C)CC1)Cc1ccccc1S2` (stereo not given) gave Tgondii IFNg -77.
`CCN1c2cc(C)ccc2-n2cccc2C12CCN(S(=O)(=O)c1ccc3c(c1)CCCC3)CC2` gave Tgondii IFNg -80.9.
For CC(Cc1ccc2c(c1)OCO2)c1nccn1CCN1CCCOC1=O (stereo not given) the results were Tgondii IFNg inactive.
`Cc1ccc(-c2cc(C(=O)Nc3nnc(CCn4nc(C)cc4C)s3)no2)cc1` gave Tgondii IFNg inactive.
Screening COc1ccc(CC2CN(C(=O)c3cnc(-c4ccccc4)nc3)CCO2)cc1 (stereo not given) returned Tgondii IFNg inactive.
CC(C)(C)n1ccc(C(=O)N2CCOC(c3ccc(Cl)cc3)C2)c1 (stereo not given) was read as Tgondii IFNg inactive.
For Cn1cc(N2CC3(CCN(CCO)C3)CC2=O)cn1 (stereo not given) the results were Tgondii IFNg -87.
For COC(=O)[C@@H]1C[C@@H](NC(=O)c2c(C)nc3sccn23)CN1C the results were Tgondii IFNg inactive.
For Cc1ccc(NC(=O)c2nnn(Cc3nc(-c4ccc(Cl)cc4)oc3C)c2C)c(C)c1 the results were Tgondii IFNg inactive.
For CCCCN1C(=O)N(c2nnc(C(C)(C)C)s2)C(O)C1c1ccc(Cl)c(Cl)c1 (stereo not given) the results were Tgondii IFNg inactive.
CC(C)NC(=O)N1CCC(c2cc3c(ncn3C)c(NCc3ccccc3)n2)CC1 was read as Tgondii IFNg inactive.
`COc1ccc(Cc2ncc3c(n2)CN(C(=O)[C@@H](O)c2ccccc2)C3)cc1` gave Tgondii IFNg inactive.
For COc1cccc(C(=O)NCCc2sc(-c3ccc(F)cc3)nc2C)c1 the results were Tgondii IFNg inactive.
COc1ccc(OC)c(S(=O)(=O)N(C)Cc2nc(-c3ccccc3C)oc2C)c1 was read as Tgondii IFNg inactive.
Cc1nccn1CCN(C)C(=O)c1ccccc1C1CCNC1 (stereo not given) was read as Tgondii IFNg inactive.
CCN1c2cc(C)ccc2-n2cccc2C12CCN(C(=O)Nc1ccc(C)c(F)c1)CC2 was read as Tgondii IFNg inactive.
For COc1ccccc1C(=O)NCCc1sc(-c2ccc(Cl)cc2)nc1C the results were Tgondii IFNg -107.
